# Laboratory results as given in PubChem BioAssay (NCI).
# Compounds without any hit were thinned out: in the full panel of roughly 79,000, 15% have a hit. Calls of active or inactive are those of the source. Cut-off read from the data, not from the text of the source: active = growth inhibition above about 70%; inactive = the rest.
# Assay: NCI Yeast Anticancer Drug Screen. Data for the sgs1 mgt1 strain (AID 161);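 note: 0% = growth of cultures given vehicle only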
# Conditions: S. cerevisiae sgs1 mgt1 strain, at 50.0 µM, hits give high values
# Procedure, shortened: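 Inhibition of yeast growth, normalised to vehicle-treated controls, is reported for a strain bearing genetic alterations in DNA damage repair.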
row,SMILES,growth inhibition
1,NC(=O)c1ccccn1,15% (inactive)
2,COc1cc(C=Nc2ccc(C(C)C)cc2)cc(OC)c1OC,19.1% (inactive)
3,CC(=O)OCC(=O)COC(C)=O,-8.4% (inactive)
4,CCCCNc1ccc([N+](=O)[O-])cc1[N+](=O)[O-],18.4% (inactive)
5,Nc1ncc(C(=O)O)c(N)n1,3.75% (inactive)
6,COC1=CC(=O)C=C(OC)C1=O,-28.6% (inactive)
7,C/C=C/[C@@]1(OC(=O)c2ccccc2)C[C@@H]2CCCC[C@@H]21,37.4% (inactive)
8,CN(C)CCN(C(=Nc1ccccc1)N1CCCC1)c1ccccc1,-30.4% (inactive)
9,CCOC(=O)C(C(=O)OCC)=C1c2ccccc2Oc2ccccc21,14.7% (inactive)
10,C=C(C)COCc1ccc(C(C)(C)CC(C)(C)C)cc1,-9.85% (inactive)
11,O=[N+]([O-])c1ccc(N=NC(=S)NNc2ccccc2)cc1,39.5% (inactive)
12,[O-]/[N+](=C\c1ccc(Cl)cc1)c1ccccc1,-21.1% (inactive)
13,Cc1ccc(/S(Cc2ccccc2)=N\S(=O)(=O)c2ccc(C)cc2)cc1 (stereo not given),-60.9% (inactive)
14,Cc1nc(N)c2c(ncn2C2OC(CO)C(O)C2O)n1 (stereo not given),-5.3% (inactive)
15,O=C1c2c(-c3ccccc3)ccc(-c3ccccc3)c2C(=O)c2c(-c3ccccc3)ccc(-c3ccccc3)c21,2.3% (inactive)
16,COc1ccc(N2C(=O)C3c4[nH]c5ccc(OC)cc5c4C4CCC(C(C)(C)C)CC4C3C2=O)cc1 (stereo not given),-5.45% (inactive)
17,COCCC(N)C(=O)O (stereo not given),-15% (inactive)
18,Cc1sc2c(c1C)C(=O)c1cccn1-2,-21.6% (inactive)
19,O=[N+]([O-])c1ccc(-c2ccccc2-c2ccccc2)cc1,8.25% (inactive)
20,OC1OCC(COc2ccc(Cl)cc2)OC1O (stereo not given),-12.2% (inactive)

row,SMILES,growth inhibition
1,CN1C=CC(=Cc2ccccc2)C=C1,-6.45% (inactive)
2,NC(=O)NNC(=O)c1nc[nH]c1[N+](=O)[O-],11.6% (inactive)
3,c1cc2c(cc1CC1CO1)OCO2 (stereo not given),0.85% (inactive)
4,CC(=O)NCC(C)(C)C,-12.7% (inactive)
5,CC(=O)NC(C)NC(C)=O,-13.8% (inactive)
6,CCC(C)(C)c1ccc(OCCCCNC(=O)c2ccc3ccccc3c2O)c(C(C)(C)CC)c1,-14.2% (inactive)
7,CCCCCCCCc1cc(CN2CCOCC2)c(O)c(CN2CCOCC2)c1,22.2% (inactive)
8,O=C(CCCC(=O)N/N=C/c1ccc(I)cc1)N/N=C\c1ccc(I)cc1,25.2% (inactive)
9,N#CCCN(C1=NN(C(=O)CC(=O)Nc2cccc(Cl)c2)C(c2ccccc2)C1)c1ccccc1Cl (stereo not given),-16.1% (inactive)
10,Cc1cccc(NC(=O)O/N=C(\Cl)C(C)C)c1,70% (inactive)
11,CCCCCN(CCCCC)CC(O)c1cccc2c1cc(Br)c1ccccc12 (stereo not given),8.7% (inactive)
12,O=C(O)c1cc(Cl)ccc1-c1ccc(Cl)cc1C(=O)Nc1ccc2c(c1)Cc1cc(Cl)cc(Cl)c1-2,97.8% (active)
13,Oc1ccc(NCc2ccccc2)cc1,16.9% (inactive)
14,CC(C)C1CCC(C)(C=O)C1 (stereo not given),-14.3% (inactive)
15,CC1=C(C(=O)Nc2ccc([N+](=O)[O-])cc2)C(c2cccc([N+](=O)[O-])c2)C(C(=O)Nc2ccc([N+](=O)[O-])cc2)=C(C)N1,12.9% (inactive)
16,CC(=O)OCC(OC(C)=O)C1(O)CCC2C3CCC4=CC(=O)CCC4(C)C3CCC21C (stereo not given),98.5% (active)
17,CCN(CC)CCN1C(=O)C(=O)N(c2cccc3ccccc23)C1=O,-14.9% (inactive)
18,COc1ccc(NC(=O)N2CC3CCN2CC3)cc1,-12.2% (inactive)
19,O=c1[nH]c2nc[nH]c(=O)c2[nH]1,5.1% (inactive)
20,Oc1ccc(Cl)cc1C=Nc1cnc2ccccc2c1,1.95% (inactive)
